Test results: PubChem BioAssay AID1259421 (Broad Institute, 2018)
Values joined by “and” are separate entries in the source; they are usually repeats but may differ in a detail not shown here. Equal values may be shown once. In all, about 6,400 compounds went through this assay and about 610 (9.5%) were called active. This is one part of a sample in which actives are shown more often than they occur. Cut-off read from the data, not from the text of the source: active = activity change below about -70%; inconclusive = no clear call, values can overlap the other calls; inactive = above that. *1 amine or outer side, *2 acyl side, *3 side chain or, on linkers, in order; H or OH if unused. Where a SMILES comes first, the peptide text is derived from it. Side-chain parts run from the residue outwards. [ ]: non-standard residue; d: D form. The star is where a group is joined. Ethylenediamine = C(CN[*:2])N[*:1]; Hyp = O=C(O)[C@@H]1C[C@@H](O)CN1; Phg = N[C@H](C(=O)O)c1ccccc1; CO = O=C([*:1])[*:2]; Bn = c1ccc(C*)cc1

experiment: Toxoplasma gondii ME49Luc growth in HeLa cells, luciferase, no IFN-y, primary screen (AID 1259421); conditions: T. gondii ME49Luc in HeLa, 72 h, hits give low values, concentration not given here

| SMILES | activity change, negative = inhibition |
| --- | --- |
| CCC[C@@H]1C[C@@H](C(=O)N[C@@H]([C@H]2O[C@H](SC)[C@H](O)[C@@H](O)[C@@H]2O)[C@@H](C)O)N(C)C1 | 0.0317% (inactive) |
| Cn1cnc(-c2cc3nccc(Oc4ccc(NC(=S)NC(=O)Cc5ccccc5)cc4F)c3s2)c1 | 28.8% (inactive) |
| CNc1cc(OC)c(C(=O)N[C@@H]2CCN(Cc3ccccc3)[C@H]2C)cc1Cl | 15.3% (inactive) |
| CC(C)O.CC(C)O.CC(C)O.[In] | 12.3% (inactive) |
| COc1cc(OC)c(C(C)=O)c(O)c1C | 2.79% (inactive) |
| CC(COc1ccccc1)NC(C)[C@H](O)c1ccc(O)cc1 (stereo partly specified) | 7.25% (inactive) and 9.37% (inactive) |
| CC(C)OC(=O)OCOP(=O)(CO[C@H](C)Cn1cnc2c(N)ncnc21)OCOC(=O)OC(C)C | -84% (active) |
| CC1(C)C(=O)[C@@H]2C[C@@]3(O)C4=CC(=O)O[C@@H](c5ccoc5)[C@]4(C)CCC3[C@@](C)(C2=O)[C@H]1CC(=O)O (stereo partly specified) | 0.589% (inactive) |
| O=Nc1c(-c2c(O)[nH]c3ccccc23)[nH]c2ccccc12 | -74.5% (active) |
| NC(Cc1ccccn1)c1ccccc1 (stereo unspecified) | 13% (inactive) |
| C[C@]12C[C@H](O)[C@H]3[C@@H](CCC4=CC(=O)CC[C@@]43C)[C@@H]1CC[C@@H]2C(=O)CO | 1.69% (inactive) |
| CC(C)(C)c1nc(-c2cccc(NS(=O)(=O)c3c(F)cccc3F)c2F)c(-c2ccnc(N)n2)s1 | -88.1% (active) |
| CN1CCc2nc(C(=O)N[C@H]3C[C@H](C(=O)N(C)C)CC[C@@H]3NC(=O)C(=O)Nc3ccc(Cl)cn3)sc2C1 | 9.11% (inactive) |
| c1ccc2c(c1)CCCc1cc(NCCN3CCOCC3)nnc1-2 | 12.2% (inactive) |
| CC(=O)OCC(=O)[C@@]1(O)CCC2C3CCC4=CC(=O)CC[C@]4(C)C3C(=O)C[C@@]21C (stereo partly specified) | -24.8% (inactive) |
| c1ccc(C(NCCNC(c2ccccc2)c2ccccc2)c2ccccc2)cc1 | -24.5% (inactive) and -4.76% (inactive) |
| O=[N+]([O-])c1cncn1CCN1CCOCC1 | 23.6% (inactive) |
| CC(C)(C)NC(=O)[C@H]1CCC2C3CC[C@H]4NC(=O)C=C[C@]4(C)C3CC[C@@]21C (stereo partly specified) | -5.92% (inactive) |
| C[C@H](Cn1cnc2c(N)ncnc21)OCP(=O)(O)O | 8.95% (inactive) |
| CC1(C)C(=O)C=C[C@@]2(C)C1C=C[C@]1(C)C2CC[C@@]2(C)[C@H](c3ccoc3)OC(=O)[C@H]3O[C@]321 (stereo partly specified) | -89.3% (active) |
| CCN(CC)CCNC(=O)c1c(C)[nH]c(/C=C2\C(=O)Nc3ccc(F)cc32)c1C | -75.8% (active) |
| CC(C)Nc1nc2cc(Cl)c(Cl)cc2n1[C@H]1O[C@@H](CO)[C@H](O)[C@@H]1O | -13.6% (inactive) |
| CON=C1C[C@]2(C[C@@H]3C[C@@H](C/C=C(\C)C[C@@H](C)/C=C/C=C4\CO[C@@H]5[C@H](O)C(C)=C[C@@H](C(=O)O3)[C@]45O)O2)O[C@H](/C(C)=C/C(C)C)[C@H]1C | -67.7% (inactive) |
| NC1=N[C@H]2[C@H](CS[C@H]2CCCCC(=O)O)N1 | 20.2% (inactive) |
| NCCCC[C@@H]1NC(=O)[C@@H](Cc2c[nH]c3ccccc23)NC(=O)[C@H](c2ccccc2)NC(=O)[C@@H]2C[C@@H](OC(=O)NCCN)CN2C(=O)[C@H](Cc2ccccc2)NC(=O)[C@H](Cc2ccc(OCc3ccccc3)cc2)NC1=O (cyclo([Hyp]([CO-Ethylenediamine])[Phg][dW]KY(Bn)F)) | 9.07% (inactive) |
| COc1ccc(CNC(=O)c2cc(-c3cncc(C)c3)ncc2-c2nccs2)nc1OC | 3.2% (inactive) |

| SMILES | activity change, negative = inhibition |
| --- | --- |
| CN(C)Cc1cccc(N=C(c2ccccc2)c2c(O)[nH]c3cc(C(N)=O)ccc23)c1 | 9.28% (inactive) and -68.3% (inactive) |
| Cc1cc(=O)oc2c(C=O)c(O)ccc12 | 16.5% (inactive) |
| O/N=C/c1cc[n+](COC[n+]2ccc(/C=N/O)cc2)cc1 | 8.88% (inactive) |
| C[C@@H]1CC2C3CCC4=CC(=O)C=C[C@]4(C)[C@@]3(F)[C@@H](O)C[C@]2(C)[C@@]1(O)C(=O)CO (stereo partly specified) | -4.17% (inactive) |
| Cn1c(=O)n(-c2ccc(C(C)(C)C#N)cc2)c2c3cc(-c4cnc5ccccc5c4)ccc3ncc21 | 13.4% (inactive) |
| Cc1ccc(OCC(O)C(C)NC(C)C)c2c1CCC2 (stereo unspecified) | 14.3% (inactive) |
| Cc1cnc(Nc2ccc(OCCN3CCCC3)cc2)nc1Nc1cccc(S(=O)(=O)NC(C)(C)C)c1 | -95.9% (active) |
| Nc1nc2c(ncn2CCC(CO)CO)c(=O)[nH]1 | 11.1% (inactive) |
| CC(C)NC(=O)COc1cccc(-c2nc(Nc3ccc4[nH]ncc4c3)c3ccccc3n2)c1 | -49.1% (inactive) |
| CC(=O)OCC(=O)[C@@]1(O)CCC2C3CCC4=CC(=O)CC[C@]4(C)C3[C@@H](O)C[C@@]21C (stereo partly specified) | -6.4% (inactive) and -14.3% (inactive) |
| C[C@]12CCC3c4ccc(OC(=O)c5ccccc5)cc4CCC3C1CC[C@@H]2O (stereo partly specified) | -85.4% (active) |
| CCC[C@@H]1C[C@@H](C(=O)N[C@@H](C2O[C@H](SC)[C@H](O)[C@@H](O)[C@H]2O)[C@H](C)Cl)N(C)C1 (stereo partly specified) | -0.424% (inactive) |
| CC(=O)O[C@H]1CC[C@@]2(C)C(C[C@@H](OC(C)=O)[C@@]3(C)C4=CC(=O)O[C@@H](c5ccoc5)[C@]4(C)CCC23)C1(C)C (stereo partly specified) | 15% (inactive) |
| O=C(O)CO.[NH2-].[NH2-].[Pt+2] | -0.913% (inactive) |
| OCCn1cc(-c2ccc3c(c2)CC/C3=N\O)c(-c2ccncc2)n1 | -63.9% (inactive) and -44.3% (inactive) |
| O=C(NNc1nc2cc(F)ccc2n2cccc12)c1cnccn1 | -77.3% (active) |
| Cc1occc(=O)c1O | -2.72% (inactive) |
| CC1(C)CC[C@]2(C(=O)O)CC[C@]3(C)C(=CCC4[C@@]5(C)CC[C@H](O)[C@@](C)(CO)C5CC[C@]43C)C2C1 (stereo partly specified) | 4.93% (inactive) |
| O=C(NCc1ccccc1)c1csc(Nc2ccncn2)n1 | -56.6% (inactive) |
| CCC(C)[C@H]1O[C@]2(CC[C@@H]1C)C[C@@H]1C[C@@H](C/C=C(\C)[C@@H](OC3C[C@H](OC)C(O[C@H]4C[C@H](OC)[C@@H](O)[C@H](C)O4)[C@H](C)O3)[C@@H](C)/C=C/C=C3\CO[C@@H]4[C@H](O)C(C)=C[C@@H](C(=O)O1)[C@]34O)O2 (stereo partly specified) | -67.1% (inactive) |
| Cc1cc(Nc2nc(N[C@@H](C)c3ncc(F)cn3)ncc2Cl)n[nH]1 | 2.85% (inactive) |
| O=C(NCCCN1CCOCC1)c1ccc(Cl)cc1 | 10.9% (inactive) |
| C=CC(=O)Nc1cc2c(Nc3ccc(F)c(Cl)c3)ncnc2cc1C#CC(C)(C)N1CCN(C)CC1 | -57.7% (inactive) |
| Cl/C(=C/n1cncn1)c1ccc(Cl)cc1Cl | -5.43% (inactive) |
| CC1(C)C(=O)C=C[C@@]2(C)C1CC(=O)[C@]1(C)C2CC[C@@]2(C)[C@H](c3ccoc3)OC(=O)[C@H]3O[C@]321 (stereo partly specified) | 30.3% (inactive) |
| C#CC1(OCC(O)CN2CCN(c3ccccc3OC)CC2)CCCCC1 (stereo unspecified) | 9.69% (inactive) |

| SMILES | activity change, negative = inhibition |
| --- | --- |
| CC(C)[C@H](CO)Nc1nc(Nc2cc(N)cc(Cl)c2)c2ncn(C(C)C)c2n1 | -82.6% (active) |
| Cn1cnc2c(NCc3ccccc3)nc(NCCO)nc21 | 10.2% (inactive) |
| Nc1nc(Nc2ccccc2)nc2c1ncn2C1OC(CO)C(O)C1O (stereo unspecified) | 3.98% (inactive) |
| CS(=O)(=O)c1ccc(Cn2c3c(c4cc(F)cc(F)c42)CCCC3CC(=O)O)cc1 (stereo unspecified) | 1.13% (inactive) and 1.18% (inactive) |
| O=C(N/N=C/c1ccc([N+](=O)[O-])o1)c1ccc(O)cc1 | -85.5% (active) |
| O=C(Cc1ccccc1)Nc1nc2ccc(Cl)cc2c2nc(-c3ccco3)nn12 | 2.82% (inactive) and 3.45% (inactive) |
| Nc1nc(=O)n([C@H]2C[C@H](O)[C@@H](CO)O2)cc1F | -94.3% (active) |
| CCN(CC)Cc1ccc2cc(COC(=O)Nc3ccc(C(=O)NO)cc3)ccc2c1 | -81.2% (active) |
| O=C(NCCCN1CCC2(CC1)OCc1ccccc12)[C@H]1CCCN1Cc1ccccc1 | 18.8% (inactive) |
| O=C(/C=C/c1ccc(CN(CCO)CCc2c[nH]c3ccccc23)cc1)NO | -83.9% (active) |
| Nc1ccc(-c2ccc3ncc4ccc(=O)n(-c5cccc(C(F)(F)F)c5)c4c3c2)cn1 | -76.7% (active) |
| CN1C[C@@H]2c3ccccc3Oc3ccc(Cl)cc3[C@H]2C1 | 14.2% (inactive) |
| Cc1ccc(/C=N/NC(=O)c2ccccc2Oc2ccccc2)o1 | 8.19% (inactive) |
| COc1cc2c(cc1OC)C(C(C(=O)N(CCc1ccc(OC)c(OC)c1OC)CCc1ccc(OC)c(OC)c1OC)c1ccccc1)=NCC2 (stereo unspecified) | 23.5% (inactive) |
| C[C@]12CC[C@H](O)CC1=CCC1C2CC[C@]2(C)C(n3cnc4ccccc43)=CCC12 (stereo partly specified) | -67.5% (inactive) |
| Cc1nnsc1C(=O)Nc1ccc(-n2nc(C(F)(F)F)cc2C(F)(F)F)cc1 | -80% (active) |
| CC(C)[C@H](CO)Nc1nc(Nc2cccc(Cl)c2)c2ncn(C(C)C)c2n1 | -86% (active) and -72.5% (active) |
| CN1CC[C@@H](c2c(O)cc(O)c3c(=O)cc(-c4ccccc4Cl)oc23)[C@@H]1CO | -78.4% (active) |
| CC(=O)c1cc([N+](=O)[O-])c(Sc2cccc(Cl)c2Cl)s1 | 14.1% (inactive) |
| CCOC(=O)NCC(Cc1ccc(OCCc2nc(-c3ccccc3)oc2C)cc1)N/C(C)=C/C(=O)c1ccc(C(F)(F)F)cc1 (stereo unspecified) | -49.9% (inactive) |
| CCC[C@@H](N[C@@H](C)C(=O)N1[C@@H](C(=O)O)C[C@@H]2CCCC[C@@H]21)C(=O)OCC | 10.1% (inactive) |
| O=C(O)c1ccc2c(c1)nc(Nc1cccc(Cl)c1)c1ccncc12 | -81.6% (active) |
| COc1ccc2c(c1OC)C(=O)O[C@@H]2C1c2c(cc3c(c2OC)OCO3)CCN1C (stereo partly specified) | 8.49% (inactive) |
| CC(C)C[C@@H](C(=O)N[C@H](C(=O)OC1CCCC1)c1ccccc1)[C@H](O)C(=O)NO | -91.3% (active) |
